This passage reports z-score results from PubChem BioAssay AID1508600 (Functional Genomics Laboratory (NCATS/FGL), 2020).

The campaign covered roughly 53,000 sequences. About 3,700 (7%) were called active. Shown is part of a subset that was picked to be rich in actives. Values without a mark were called inactive.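 The calls were made as follows: active = gene knockdowns whose robust z-score for IL-1 alpha signal is at least 2 or at most -2, so actives lie on both sides; inactive = the rest.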

The test can be described thus: Components of the Cytosolic LPS Sensing Pathway: Gene Identification via Genome-wide siRNA Screen.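 Also: robust z of the log signal after scaling to non-targeting control siRNA wells of the plate.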 The note with it: RAW264.7 macrophages, IL-1a HTRF, actives lie on both sides, screened at 100 nM (by protocol), cells primed 5 h with Pam3CSK4 first. Put shortly: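 Three distinct siRNAs per gene were tested singly at 100 nM in RAW264.7 macrophages. Following Pam3CSK4 priming and 24 hour LipidA transfection, IL-1a secretion was read by HTRF.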
Consider GGAAAUUUUCAAGCUCAAGTT against Gsdmd, for which the z-score was -2.44 (active). To GGAAGACAACAACCUAGAATT against Rpn1 belongs -0.894; to CGCAGUGAUUAUGACCUCCTT against Thegl, -2.34 (active).

Regarding GGAGCUUGAUUCGAAGCCUTT against Bik, the z-score was -0.364. For GGUCAAUUCCCAUACCCUGTT against Tfr2 the value was -1.23; for GGUUAGCCUACUCUCUAAUTT against Tomm22, 0.501; for “GGCUGGUACAAAGUUUUAGTT against Mpv17”, 2.55 (active). To GCAGGAUAUGUAAAGGUUUTT against Gimap3 belongs -0.924. For GGACUACGUAUUUUCCCUGTT against Cyc1 the value was -0.39; for GGUCUAUGAGAUGUUUUCUTT against Cyp2a4, 2.78 (active); for CCUGAUCUUGCACUCGAUGTT against Tbx6, 0.422. In the case of GCUCGCACAGAAGUUACAATT against Lrrc42, the z-score is -0.486.

As for GGGAGGUUACUAUGGAGACTT against Mia, the z-score is 1.68. To GGCUUCAGAUUUCGAUAUGTT against Nfkb2 belongs 1.02; to CCAACAGCAACGAUGACAATT against Thoc5, -2.94 (active). To GCUUUCGGUGGAUUCCUUATT against Rars2 belongs -0.714; to GGGAGGACAUCCAGACAAUTT against Fam13b, -0.305. With GGGAUACUACUUUCUAACATT against Rspo3, the z-score is 1.29. On to CCUAUUCAUCAUAACUCAUTT against Tdo2, for which the z-score is 0.129. For CGGCAGAUUGCUGCUUUGATT against Vmn2r122, the z-score is 2.73 (active).

As to GGUCAAAUCACUGAGUUUUTT against 9530080O11Rik, the z-score is 1.74. For GGAUACAAGCCUUUUAACCTT against Sri the value was -0.0625. To GGGCAAUUAGUAAAGGCUATT against Eif2s3x belongs 2.02 (active); to GGCUUUAGUUGUCUUUUAUTT against Cxcr1, 0.609. To GGAAGAACUGAUUGAAGAGTT against Sptlc1 belongs -0.789; to GGUAUUGAAAUGGAAAAGGTT against D6Wsu163e, -1.2; to GCUGUUAAGUAAUGACAGATT against Chst7, 1.54. Take CGGGACACUUGAAUUGGCUTT against Frmd4a: the z-score is -2.25 (active). To GGGCAAAACACUGUCUUUCTT against Tlr5 belongs 1.87.

Consider GGUCUGUGGAUUUAAACUUTT against Sestd1, for which the z-score was 0.931.

Take GCUACCUCAACAUGGAUGCTT against Pcca: the z-score was 1.16. For GGAACUUGGUAUUUAGAUCTT against Rhot2 the value was 0.295.

On to GGAGUGCAUGACUCAGCUUTT against Olfr926, for which the z-score was -1.54.

As to “GGAGGCUAUCAGAAGCAUCTT against C130021I20Rik”, the z-score is 0.762. For GCACUGUAUUCUUGAGCACTT against 1700020L24Rik the value was 2.06 (active). For the sequence GGGAAAAAGAACAAGAUCATT against Cep57l1, the z-score was -0.799. Consider GAUGUUCUUUGUCCACAUGTT against Olfr666, for which the z-score was -0.325. In the case of GGACCUCCCACAGUGUUAUTT against Enpp2, the z-score is -0.574. For GCUUCGAAGCAACAUCCGATT against Rims3 the value was -0.00729; for GGAGACUGUAGACUUAAAGTT against Rnf25, -1.24.

GGUCUGGUGUUGUAGGAUATT against Map1lc3b: the z-score is 2.71 (active). To GAGAACAAGCCUAAGCCCATT against V1rb5 belongs 1.44; to GGAGAAGAGAAUAGAAGAATT against Ren1, -0.0528; to CGACCACAUUAUUGGGUUUTT against Senp8, 2.62 (active). For GGAUCCAUUUUGAGGAUUUTT against Vipr1 the value was -0.056.

With GCAACUCUGAGGUUGCUAGTT against Pgam1, the z-score is -0.12. To GGGUUGCUUCAACUUUUAGTT against Mpp1 belongs -0.346. For GGCUUUCCAGAAGACAGAATT against Cyp2s1 the value was 0.469; for GCUAUCAAAGCUAAUACAUTT against Mrps9, 3.41 (active); for “CGGCAUGCUGUGGAAAAAGTT against Btrc”, -0.869.

Turning to GGUUCUUGGGCACCAUUAUTT against Olfr786, the z-score is 0.742. For CCGAGUAUAUCUAUAAUAGTT against Ear14 the value was -0.607. Regarding GGGUGACAACCAAAGACUGTT against Mill1, the z-score is 0.174. For the sequence GGUGGUACUUACUCAAAAUTT against Fgg, the z-score was 1.05. To GGAAAGCUCAAUUGGUUCGTT against Nup85 belongs -2.27 (active); to CCCGGAUGAUGGAGAUAUUTT against Mnd1, -1. Regarding CCUUCCCUUAAAUGGAACCTT against Slc9a1, the z-score was 1.63. For CCUAACAUAGUAUAGCCUUTT against Zfp868 the value was -0.0695; for GCCCUACACCUGUAUUACATT against Tas1r3, -0.964. As to “GGUACAAACUCUCCCUAGATT against Ube2c”, the z-score was -1.29. To GCUAGAAAGGACUUCGUGGTT against Pla2g4f belongs -2.36 (active); to GGUCUAUGUACUGUCCUGATT against Otop2, 0.0413; to GCUCCAGCUUGCACUCUUGTT against Trp53i13, 1.36. For GCAGCAUGCCUGAAUAUUUTT against Prcp the value was 0.172; for ACCAGCACGACAGAUGCUATT against Pla2g12a, 3.15 (active). Regarding GGCUUUACUUCUUGCUGUGTT against Olfr1412, the z-score was -0.918. For GGAUACGAGACAAUGAGAATT against Kctd2 the value was -0.404; for CCCAUCUCCUUAAAGUCAATT against Ripk3, 1.32; for GCUAGACCUCACUGUUUUUTT against Sprr2i, 1.03. To GCGUGUUCGCUUCUUGCUATT against Trub2 belongs -0.614; to GGACCACGCAAAAGAAUAUTT against Mtss1, 0.0212; to GGUGCUAGUGUAUGAAUUATT against Nsun5, 2.39 (active).

Regarding GGAACAAGAACAAGUUGAGTT against Spa17, the z-score is 0.389. Consider UUCAAAUAAACUCUCUGCUTT against Krtap31-2, for which the z-score was 0.802. To GGUCCUACAAAAAGAUGGATT against Mettl7b belongs -0.536.

As for GCUUGAUCGAAGAAAGACATT against Tdrd3, the z-score is 0.709. Consider GGGAGAAAAUUGGCUUAGATT against Dclre1b, for which the z-score is 0.424.

As to GGCACUGUGGUGUAAAUCCTT against Nnt, the z-score was -1.53. For “GGUAGAAAACAUAAAUGGUTT against Sec16a” the value was 1.71. For GGAAUUUAAGGAAGCUGCUTT against Homer1 the value was -0.698; for GGAAUUCAUCUUACAUUCCTT against Acox3, 2.42 (active). CAUGAACGUGGGUAAAACGTT against Rab20: the z-score was -0.878. On to CGGUUAGACAGUGCACCAATT against Dnm1, for which the z-score was 0.4.

On to CCUGAUGCAACACAGGUCCTT against Zbtb26, for which the z-score is 0.352. Regarding GGCUCAAGACUUAAAUUCATT against Olfr1100, the z-score is 0.437.

Turning to GGUGUUUUAAGAUUGAAUGTT against Ccn1, the z-score was 0.782. For GGAUCAUUUGAAAUUGCUGTT against Dmac2l the value was 2.88 (active). Consider CCAAUGGCGAGACAACUACTT against Aldoa, for which the z-score was 0.182. For GGCUGAGCUGAUCUUCUUATT against Wnt8a the value was -0.037; for GGCUCAGAUCUUUGACUACTT against Pnp, -0.232; for GGUAUUUUGAUGUUGGACUTT against Hhat, 0.989. To “GCCCAAACUCAAGCAAGUCTT against Trpm3” belongs 2.37 (active). Turning to GGCCAUCAAGAGUUUCUUUTT against Nr0b1, the z-score is 0.876. To GCCUCUCUCUAUCUAUGCATT against Tob2 belongs -2.2 (active); to GGCUUAGUAUGUUGUAUUCTT against Fam241b, 0.189; to GGAAAGCUUUCUUCACCUGTT against Olfr206, -1.73. For GGAGCUCAAGAACAGGAUGTT against Clec3b the value was -0.0394. As for GGAAACCAAAGAUAAACUCTT against Ccdc186, the z-score was 0.726.

Turning to GGGUGAAAUCUAUCUCCAUTT against Agfg1, the z-score is -1.85. For GGUGACAGGAAAGUUCUGUTT against Gsdmc2 the value was 2.07 (active); for GCACUAUGGUAUUGAAAUUTT against Armc5, 0.635. To GGAAAACACCUACCUGUGGTT against Slc25a3 belongs -1.48. As for GGCGUGAUAGCUGGACUUATT against Eola1, the z-score was 0.439.

In the case of CCUGAACACAAGUGCUGGUTT against Clec4a4, the z-score was -1.8. To GGAGGACUGGGAAGAUCAUTT against Aqp5 belongs 0.152; to GGUGAAUUCAACUCUCUAATT against Decr1, 2.43 (active). For GGGUGCAUUUUAAAUACUATT against Spred2 the value was 0.73.
